How the values were obtained:
Test in all cases: protein-binding microarray (PBM); PBM: ~300 nM protein, 6 mM HEPES pH 7.8, 80 mM KCl, 0.5 mM EDTA, 0.5 mM EGTA, 6% glycerol, 35 ng/ul poly-dIdC, 1% milk, 1 h, room temperature; Ap Aiptasia and Nv Nematostella (sea anemones) / Co Capsaspora / Aq Amphimedon (sponge) / Dm Drosophila / Hu human; RHD is the Rel homology domain; high values mean tight binding
Settings in all cases: dsDNA, one strand shown
GST-Ap-NF-kB RHD = target: T1, GST-Ap-NF-kB RHD (Exaiptasia pallida (Aiptasia), UniProt A0A913YAJ5 2-422)
T1 sequence: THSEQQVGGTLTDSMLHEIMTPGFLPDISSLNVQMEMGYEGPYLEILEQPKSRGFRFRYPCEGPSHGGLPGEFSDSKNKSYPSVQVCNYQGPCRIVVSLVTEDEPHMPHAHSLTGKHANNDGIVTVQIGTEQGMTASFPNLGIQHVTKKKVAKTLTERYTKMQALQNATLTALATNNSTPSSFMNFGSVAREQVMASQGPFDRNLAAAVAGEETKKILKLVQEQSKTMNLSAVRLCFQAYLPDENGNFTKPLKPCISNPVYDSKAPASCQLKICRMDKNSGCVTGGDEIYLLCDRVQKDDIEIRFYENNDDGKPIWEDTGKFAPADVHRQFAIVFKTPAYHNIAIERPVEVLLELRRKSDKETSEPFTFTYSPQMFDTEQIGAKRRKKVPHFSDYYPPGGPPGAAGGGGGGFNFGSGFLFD

[1] = target: T2, GST-Nv-NF-kB (Cys allele) (Nematostella vectensis, UniProt E5G601 2-411)
T2 sequence: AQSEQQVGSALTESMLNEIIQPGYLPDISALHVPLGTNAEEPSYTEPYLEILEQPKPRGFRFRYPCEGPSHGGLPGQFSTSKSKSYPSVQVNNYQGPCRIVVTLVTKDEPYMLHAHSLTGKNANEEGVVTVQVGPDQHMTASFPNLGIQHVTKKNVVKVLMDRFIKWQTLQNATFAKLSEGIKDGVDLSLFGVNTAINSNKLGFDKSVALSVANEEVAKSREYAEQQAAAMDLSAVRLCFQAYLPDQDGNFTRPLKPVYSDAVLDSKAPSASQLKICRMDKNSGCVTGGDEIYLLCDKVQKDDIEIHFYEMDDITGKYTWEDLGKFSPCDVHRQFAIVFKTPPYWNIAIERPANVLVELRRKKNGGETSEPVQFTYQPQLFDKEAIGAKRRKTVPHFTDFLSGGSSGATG

GST-Co-NF-kB = target: T3, GST-Co-NF-kB (Capsaspora owczarzaki, UniProt F1ARL5 200-546)
T3 sequence: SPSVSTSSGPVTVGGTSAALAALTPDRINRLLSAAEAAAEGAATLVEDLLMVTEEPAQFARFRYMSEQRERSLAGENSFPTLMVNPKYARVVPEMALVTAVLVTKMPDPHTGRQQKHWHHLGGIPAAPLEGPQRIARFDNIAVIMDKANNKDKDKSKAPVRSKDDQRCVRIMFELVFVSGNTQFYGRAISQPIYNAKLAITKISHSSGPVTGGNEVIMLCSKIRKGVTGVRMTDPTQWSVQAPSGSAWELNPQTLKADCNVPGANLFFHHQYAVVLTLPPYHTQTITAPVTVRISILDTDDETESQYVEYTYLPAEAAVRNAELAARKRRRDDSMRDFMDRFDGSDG

GST-Dm-Relish = target: T4, GST-Dm-Relish (Drosophila melanogaster, UniProt Q94527 99-473)
T4 sequence: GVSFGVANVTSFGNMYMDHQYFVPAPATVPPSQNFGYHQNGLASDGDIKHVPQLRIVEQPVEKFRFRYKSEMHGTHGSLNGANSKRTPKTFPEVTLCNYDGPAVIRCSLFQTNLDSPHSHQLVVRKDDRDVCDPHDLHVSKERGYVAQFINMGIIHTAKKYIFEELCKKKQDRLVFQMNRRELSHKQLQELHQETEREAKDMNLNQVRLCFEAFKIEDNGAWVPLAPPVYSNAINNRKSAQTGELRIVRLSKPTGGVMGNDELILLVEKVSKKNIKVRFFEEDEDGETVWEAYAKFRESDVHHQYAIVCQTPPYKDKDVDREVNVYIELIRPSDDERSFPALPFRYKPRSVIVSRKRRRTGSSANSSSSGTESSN

GST-Aq-NF-kB = target: T5, GST-Aq-NF-kB (Amphimedon queenslandica, UniProt A9Y5G7 2-389)
T5 sequence: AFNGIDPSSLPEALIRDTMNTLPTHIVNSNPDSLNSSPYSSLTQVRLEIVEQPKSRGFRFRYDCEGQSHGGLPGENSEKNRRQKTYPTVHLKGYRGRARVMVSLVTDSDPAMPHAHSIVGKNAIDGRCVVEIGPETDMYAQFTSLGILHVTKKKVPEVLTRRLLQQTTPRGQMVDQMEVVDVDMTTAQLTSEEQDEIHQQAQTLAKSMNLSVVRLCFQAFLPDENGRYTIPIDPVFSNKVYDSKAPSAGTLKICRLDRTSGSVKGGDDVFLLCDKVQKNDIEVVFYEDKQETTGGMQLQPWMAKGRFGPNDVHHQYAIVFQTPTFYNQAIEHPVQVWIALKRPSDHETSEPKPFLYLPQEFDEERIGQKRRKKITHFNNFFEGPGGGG

Sequence | binding signal (GST-Ap-NF-kB RHD) [z-score] | binding signal [1] [z-score] | binding signal (GST-Co-NF-kB) [z-score] | binding signal (GST-Dm-Relish) [z-score] | binding signal (GST-Aq-NF-kB) [z-score]
CCGATTAACATCAGAATAACCCCTGATGTTAATCGGGTCTTGATTCGCTTGACGCTGCTG | 5.37 | 3.87 | 1.66 | 3.29 | 4.42
CCGATTAACATCACCCCCCCCCGTGATGTTAATCGGGTCTTGATTCGCTTGACGCTGCTG | 7.33 | 5.51 | 7.6 | 6.11 | 5.46
CCGATTAACATCAAAAAGGGAAATGATGTTAATCGGGTCTTGATTCGCTTGACGCTGCTG | 2.59 | 5.91 | 1.33 | 1.31 | 4.54
CCGATTAACATCAGGGAAAAAACTGATGTTAATCGGGTCTTGATTCGCTTGACGCTGCTG | 2.85 | 4.45 | 5.17 | 5.49 | 5.31
CCGATTAACATCAGAAATCTCCCTGATGTTAATCGGGTCTTGATTCGCTTGACGCTGCTG | 3.4 | 5.21 | 2.43 | 1.79 | 5.79
CCGATTAACATCAAGGGGTCCCCTGATGTTAATCGGGTCTTGATTCGCTTGACGCTGCTG | 5.55 | 3.3 | 1.66 | 6.15 | 4.02
CCGATTAACATCAGACCTTCCCCTGATGTTAATCGGGTCTTGATTCGCTTGACGCTGCTG | 4.8 | 4.93 | 4.12 | 4.54 | 5.13
CCGATTAACATCAAGAGACCCCCTGATGTTAATCGGGTCTTGATTCGCTTGACGCTGCTG | 5.03 | 2.88 | 2.08 | 3.99 | 3.76
CCGATTAACATCATAAGCGGGGATGATGTTAATCGGGTCTTGATTCGCTTGACGCTGCTG | 3.32 | 3.81 | 4.81 | 2.26 | 3.7
CCGATTAACATCAGGCAATTCCCTGATGTTAATCGGGTCTTGATTCGCTTGACGCTGCTG | 2.76 | 5.17 | 1.58 | 2.03 | 6.13
CCGATTAACATCAAGGGAATACCTGATGTTAATCGGGTCTTGATTCGCTTGACGCTGCTG | 4.61 | 4.26 | 2.25 | 6.28 | 5.48
CCGATTAACATCAGGGAACAACCTGATGTTAATCGGGTCTTGATTCGCTTGACGCTGCTG | 2.52 | 2.46 | 1.05 | 4.7 | 4.61
CCGATTAACATCAAGGGAATCCCTGATGTTAATCGGGTCTTGATTCGCTTGACGCTGCTG | 6.73 | 6.1 | 2.83 | 9.2 | 6.63
CCGATTAACATCAGGCATTTCCCTGATGTTAATCGGGTCTTGATTCGCTTGACGCTGCTG | 3 | 5.12 | 1.77 | 1.97 | 6.69

— publication PMC5700166
